± gives the standard deviation of the averaged measurements.
Tests used:
Conditions in all cases: concentration: 10 µM; 24 h
[1] = test system: HCC1569; assay: cell number relative to DMSO (% of DMSO); higher = more cells (less growth inhibition / toxicity)
Summary of the method: (§1)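 H1.0 nuclear intensity or cell number is stated as percent of the plate control, based on the median of replicates, and HCC1569 values were smoothed for positional effects. These came from HCC1569 and TDF cells treated with compounds at 10 µM for 24 h at 37 °C in triplicate, then fixed in 3.7% formaldehyde and stained with a rabbit anti-H1.0 antibody, an AlexaFluor 647 secondary and DAPI.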

[2] = test system: TDF; assay: as above
Summary of the method: as §1

[3] = test system: TDF; assay: H1.0 immunofluorescence intensity relative to DMSO (% of DMSO); higher = stronger H1.0 induction, active = 120 or more
Summary of the method: as §1

[4] = test system: HCC1569; assay: H1.0 immunofluorescence intensity relative to DMSO (% of DMSO); higher = stronger H1.0 induction, active = 140 or more
Summary of the method: as §1
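Throughout, for H1.0 immunofluorescence intensity relative to DMSO: TDF is a line of transformed human dermal fibroblasts of mesenchymal origin.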
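Throughout, for cell number relative to DMSO: TDF denotes transformed human dermal fibroblasts of mesenchymal origin.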

SMILES	cell number [1]	cell number [2]	H1.0 immunofluorescence intensity [3]	H1.0 immunofluorescence intensity [4]
O=c1onc2n1-c1cc(Br)ccc1OC2	97.4	104	94 (inactive)	96 (inactive)
Cc1cc(O)c2c(c1)C(=O)c1cc(O)cc(O)c1C2=O [Emodin]	98.4 ± 1.2	96.8 ± 5.4	98.6 (inactive)	89.8 (inactive)
Nc1nccc(-c2c(-c3ccc(F)cc3)ncn2C2CCNCC2)n1	84.5	89.4	88.6 (inactive)	143 (active)
CC(C=CC1=C(C)CCCC1(C)C)=CC=CC(C)=CC(=O)Nc1ccc(O)cc1 [4-Hydroxyphenylretinamide]	89.9	112	95.7 (inactive)	120 (inactive)
CCCCCC(O)CC=C1C(=O)C=CC1CC=CCCCC(=O)O (stereo unspecified) [D12-Prostaglandin J2]	108	96.8	103 (inactive)	106 (inactive)
O=C(O)CCC(=O)N1CCC[C@H]1C(=O)O [N-Succinyl-L-proline]	99.6	100	102 (inactive)	104 (inactive)
COc1ccc(C2CNC(=O)C2)cc1OC1CCCC1 (stereo unspecified) [Rolipram]	101 ± 1.8	108 ± 4.6	91.5 (inactive)	110 (inactive)
Nc1nc(=O)c2ncn(COCCO)c2[nH]1 [Acyclovir]	98.8	104	90.2 (inactive)	85.5 (inactive)
NC(=S)c1ccc[n+](C2OC(COP(=O)([O-])OP(=O)(O)OCC3OC(n4cnc5c(N)ncnc54)C(OP(=O)([O-])O)C3O)C(O)C2O)c1.[Na+] (stereo unspecified) [Thio-NADP sodium]	94.1	100	91.7 (inactive)	104 (inactive)

Reference: the supplement of paper PMC7156485
